14 compounds from PubChem BioAssay can be followed below.

Molecules are shown by their SMILES. Activity calls are given as the source filed them.

The subject of assay [1] is PRMT1 (protein arginine N-methyltransferase 1). Description: PRMT1 binders on small-molecule microarrays, primary screen, biochemical, small-molecule microarray, 635 nm fluorescence (AID 1088).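 Further: binding of Prmt1 protein to compounds spotted on small-molecule microarray slides.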 The settings on record: small-molecule microarray binding, higher = more signal.
Assay [2] in a line: yeast growth modulation, basal conditions, primary screen, YJM789 clinical isolate, OD600, 24 h (AID 1089).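 Further: growth of clinical yeast isolate S. cerevisiae YJM 789 seeded 1000 cells per well; test concentration not given here.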 Particulars: S. cerevisiae YJM789 growth, higher = more signal, called active from +8 up or from −8 down.
The nature of assay [3]: fission yeast growth modulation, primary screen, strain 972, OD600, 24 h, no modulator (AID 1090).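 Further: basal condition with compound alone and no growth modifier present; test concentration not given here.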 Particulars: S. pombe 972 growth, higher = more signal, called active from +8 up or from −8 down.
The nature of assay [4]: S. cerevisiae growth modulation with rapamycin, primary screen, strain BY4716, OD600, 96 h (AID 1091). Further: test concentration not given here. Particulars: higher = more signal, called active from +8 up or from −8 down.
In assay [5] the target is Torsin-1A-interacting protein 2 (Homo sapiens) (UniProt Q8NFQ8). The assay can be described thus: LULL1 binders on small-molecule microarray, primary screen, cell lysate, human LULL1 lysate, 635/667 nm fluorescence (AID 1092).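 Further: probe is lysate of COS7 cells overexpressing human LULL1; score merges per-feature 667 nm fluorescence with signal-to-noise.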 Particulars: hLULL1 lysate binding, 635 nm fluorescence, higher = more signal.
The nature of assay [6]: E. coli growth modulation, two-sided OD650, primary screen, E. coli filamentation project, strain DRC41, 24 h (AID 1093).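 Further: MC1000 strain lacking acrAB efflux and sulA so SOS filamentation is blocked; test concentration not given here.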 Particulars: OD650, 24 h, higher = more signal, called active from +8 up or from −8 down.
The nature of assay [7]: small-molecule microarray binders of probe aLefty2, primary screen, biochemical, biotinylated probe, 635/667 nm fluorescence (AID 1094).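 Further: score merges spot fluorescence near 667 nm with spot signal-to-noise ratio.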 The settings on record: higher = more signal.
The subject of assay [8] is Noggin (protein binding on small-molecule microarray). Description: Noggin binders on small-molecule microarray, primary screen, biochemical, 635/667 nm fluorescence (AID 1095).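 Further: score merges 667 nm feature fluorescence with signal to noise over triplicate slides.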 The settings on record: 635 nm fluorescence, higher = more signal.
Assay [9] deals with Neurogenic locus notch homolog protein 3 (Homo sapiens) (UniProt Q9UM47). Description: NOTCH3 binders on small-molecule microarray, primary screen, biochemical, 635/667 nm fluorescence (AID 1096). Particulars: NOTCH3 binding, 635 nm fluorescence, higher = more signal.
Assay [10] in a line: small-molecule microarray binders of probe aEGFR, primary screen, biochemical, biotinylated probe, 635/667 nm fluorescence (AID 1097).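 Further: probe is a biotinylated anti-EGFR antibody binding compounds printed on slides; score combines fluorescence near 667 nm and signal to noise of each spot.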 The settings on record: higher = more signal.

Sequence of Torsin-1A-interacting protein 2 (Homo sapiens) (Q8NFQ8 whole entry, looked up): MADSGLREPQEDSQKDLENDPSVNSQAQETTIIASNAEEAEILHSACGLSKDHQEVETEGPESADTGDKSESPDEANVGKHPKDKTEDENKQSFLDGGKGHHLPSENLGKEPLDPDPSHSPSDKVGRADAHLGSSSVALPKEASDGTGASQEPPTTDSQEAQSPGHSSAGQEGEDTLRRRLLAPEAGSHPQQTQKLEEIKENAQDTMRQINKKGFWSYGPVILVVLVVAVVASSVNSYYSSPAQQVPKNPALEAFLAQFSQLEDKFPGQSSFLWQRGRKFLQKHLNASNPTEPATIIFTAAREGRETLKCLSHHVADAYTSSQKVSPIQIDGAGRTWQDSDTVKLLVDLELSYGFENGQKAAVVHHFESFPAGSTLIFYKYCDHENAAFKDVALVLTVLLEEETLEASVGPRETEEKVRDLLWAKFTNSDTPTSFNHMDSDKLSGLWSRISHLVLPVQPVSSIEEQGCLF
Sequence of Neurogenic locus notch homolog protein 3 (Homo sapiens) (Q9UM47 whole entry, looked up): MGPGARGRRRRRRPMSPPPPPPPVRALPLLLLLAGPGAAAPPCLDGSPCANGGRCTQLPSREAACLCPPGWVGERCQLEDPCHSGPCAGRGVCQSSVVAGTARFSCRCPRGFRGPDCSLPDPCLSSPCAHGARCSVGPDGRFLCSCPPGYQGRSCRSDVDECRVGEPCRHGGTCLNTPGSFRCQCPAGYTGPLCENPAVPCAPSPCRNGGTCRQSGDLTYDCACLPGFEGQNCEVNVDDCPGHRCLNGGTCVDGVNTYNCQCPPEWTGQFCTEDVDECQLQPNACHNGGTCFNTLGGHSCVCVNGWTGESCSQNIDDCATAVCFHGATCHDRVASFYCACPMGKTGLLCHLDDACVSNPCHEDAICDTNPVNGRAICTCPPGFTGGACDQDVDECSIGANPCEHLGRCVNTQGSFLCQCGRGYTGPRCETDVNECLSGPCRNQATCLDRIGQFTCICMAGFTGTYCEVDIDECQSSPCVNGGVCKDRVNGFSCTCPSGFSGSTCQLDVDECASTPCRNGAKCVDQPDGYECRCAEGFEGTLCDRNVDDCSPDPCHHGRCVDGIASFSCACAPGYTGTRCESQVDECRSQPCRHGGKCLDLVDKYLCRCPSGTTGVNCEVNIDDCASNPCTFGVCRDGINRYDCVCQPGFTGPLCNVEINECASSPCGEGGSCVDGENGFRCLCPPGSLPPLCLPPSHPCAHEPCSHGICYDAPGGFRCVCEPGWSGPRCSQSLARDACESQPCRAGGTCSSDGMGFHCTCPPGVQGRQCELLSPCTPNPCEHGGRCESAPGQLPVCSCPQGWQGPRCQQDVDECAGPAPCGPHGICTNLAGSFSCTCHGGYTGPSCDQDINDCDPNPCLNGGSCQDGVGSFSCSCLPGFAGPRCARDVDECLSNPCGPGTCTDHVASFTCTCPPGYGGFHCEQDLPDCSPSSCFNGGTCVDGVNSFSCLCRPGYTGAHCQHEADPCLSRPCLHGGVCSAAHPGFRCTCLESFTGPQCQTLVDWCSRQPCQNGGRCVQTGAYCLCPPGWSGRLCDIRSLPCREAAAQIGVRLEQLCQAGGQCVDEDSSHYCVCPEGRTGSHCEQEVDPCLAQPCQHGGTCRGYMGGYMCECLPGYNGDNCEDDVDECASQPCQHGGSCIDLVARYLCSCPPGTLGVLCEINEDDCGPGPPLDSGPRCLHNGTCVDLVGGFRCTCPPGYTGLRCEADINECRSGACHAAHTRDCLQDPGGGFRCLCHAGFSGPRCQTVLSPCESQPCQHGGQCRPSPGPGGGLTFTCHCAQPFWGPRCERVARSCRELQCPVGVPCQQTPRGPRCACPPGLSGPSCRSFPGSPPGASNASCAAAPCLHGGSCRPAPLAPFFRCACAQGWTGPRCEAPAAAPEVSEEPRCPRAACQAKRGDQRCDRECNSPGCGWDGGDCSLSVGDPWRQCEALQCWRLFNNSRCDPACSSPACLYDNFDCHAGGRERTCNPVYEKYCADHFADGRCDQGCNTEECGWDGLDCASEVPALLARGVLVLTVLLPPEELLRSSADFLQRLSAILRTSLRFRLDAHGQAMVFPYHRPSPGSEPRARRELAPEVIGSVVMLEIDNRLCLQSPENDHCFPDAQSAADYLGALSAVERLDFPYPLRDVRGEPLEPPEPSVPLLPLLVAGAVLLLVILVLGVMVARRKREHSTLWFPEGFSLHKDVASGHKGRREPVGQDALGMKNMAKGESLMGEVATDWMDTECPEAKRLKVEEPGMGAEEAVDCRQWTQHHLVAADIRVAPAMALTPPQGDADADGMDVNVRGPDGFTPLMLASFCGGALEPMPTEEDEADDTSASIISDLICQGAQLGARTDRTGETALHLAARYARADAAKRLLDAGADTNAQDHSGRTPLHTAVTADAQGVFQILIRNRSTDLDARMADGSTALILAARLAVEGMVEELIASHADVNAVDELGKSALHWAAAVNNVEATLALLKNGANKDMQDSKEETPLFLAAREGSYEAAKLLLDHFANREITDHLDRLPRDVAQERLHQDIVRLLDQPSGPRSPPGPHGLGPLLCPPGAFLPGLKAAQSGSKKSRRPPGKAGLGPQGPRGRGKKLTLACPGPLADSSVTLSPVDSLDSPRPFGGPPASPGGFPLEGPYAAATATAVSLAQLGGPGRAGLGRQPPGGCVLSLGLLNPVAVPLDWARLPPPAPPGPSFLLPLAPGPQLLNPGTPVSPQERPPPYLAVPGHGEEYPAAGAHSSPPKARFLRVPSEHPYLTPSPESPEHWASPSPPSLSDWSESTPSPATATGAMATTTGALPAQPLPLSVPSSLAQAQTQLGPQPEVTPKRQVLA

In the case of `O=C1OCCC=C[C@H]2OC34C=CCN(c5ccc(Cl)cc5)C(=O)[C@H]3N(CCCO)C(=O)[C@@H]4C12` (stereo not given in full), the composite z-score in [1] is -0.827; in [5] it was -1.28; in assay [7], 0.0058; in assay [8], -0.469; in assay [9], -0.792; in assay [10], -0.116. The z-score in assay [2] was -0.0304 (inactive); in [3], -1.36 (inactive); in assay [4], 0.0341 (inactive); in assay [6], 1.31 (inactive).
On to `COCC(=C=CC[C@H](O)c1cccc(OCCO)c1)CCO`, for which the composite z-score was 1.47 in [1]; 2.12 in [5]; -0.185 in assay [7]; 0.69 in assay [8]; 0.898 in assay [9]; -0.112 in [10]. The z-score in [2] was -0.45 (inactive); in assay [3] it was -0.19 (inactive); in assay [4], -0.55 (inactive); in assay [6] it was 0.0234 (inactive).
With `CN(C)CCCCNC(=O)[C@@H]1C[C@@H]2C(=O)N[C@@H](CCCCN)C(=O)N2[C@@H]1c1ccc(O)cc1`, the composite z-score was found to be 1.3 in assay [1]; 1.12 in assay [5]; 0.0864 in assay [7]; 0.855 in [8]; 0.159 in [9]; 0.0552 in assay [10]. Besides, the z-score in assay [2] is 0.184 (inactive); in assay [3], 1.17 (inactive); in [4], 3.58 (inactive); in [6], 0.813 (inactive).
As to `O=C1C2C=CC(C(O)C=Cc3ccc([N+](=O)[O-])cc3)N(n3cnnc3)C2C(=O)N1Cc1ccccc1` (stereo not given), the composite z-score in [1] was 0.934; in assay [5], 1.92; in [7], 0.292; in [8] it was -0.0663; in [9], 0.989; in assay [10] it was -0.0703. In addition, the z-score in assay [2] was -0.785 (inactive); in assay [3] it was -3.83 (inactive); in assay [4] it was -0.0166 (inactive); in [6], -0.0783 (inactive).
With `COC(=O)C(CC#Cc1ccc2c(c1)[C@]1(C(=O)N2)[C@H](c2ccc(O)cc2)N2[C@H](c3ccccc3)[C@H](c3ccccc3)OC(=O)[C@H]2[C@@H]1C(=O)N1CCN(c2ncccn2)CC1)C(=O)OC`, the composite z-score turned out to be 1.55 in [1]; 3.21 in [5]; 0.107 in [7]; 0.24 in assay [8]; 0.975 in assay [9]; 0.0167 in assay [10]. Further, the z-score in [2] is 1.07 (inactive); in assay [3] it was 0.516 (inactive); in assay [4], 1.93 (inactive); in [6], 0.248 (inactive).
Turning to `CCCCCCc1nc(-c2ccc(-c3ccc(Cl)c(Cl)c3)o2)cc2c1[Si](C(C)C)(C(C)C)O[C@H]2c1ccccc1`, the composite z-score in assay [1] was 0.287; in assay [5], 0.424; in assay [7], -0.196; in assay [8] it was 0.0792; in assay [9] it was -0.34; in assay [10] it was -0.249. The z-score in assay [2] is -0.124 (inactive); in [3], -0.45 (inactive); in [4] it was -1.35 (inactive); in assay [6] it was 0.488 (inactive).
In the case of `C=CCC(OC(C)=O)[C@@H]1[C@@H](N(Cc2ccc(-c3ccccc3)cc2)C(=O)Cc2ccc(F)cc2)c2cc(OCCCO)ccc2N1C(=O)c1ccc2ccccc2c1` (stereo not given in full), the composite z-score in [1] is 0.688; in assay [5] it was 0.437; in assay [7], 0.0002; in assay [8] it was 0.289; in assay [9] it was 0.147; in assay [10] it was -0.109. The z-score in [2] was 0.245 (inactive); in assay [3], 0.135 (inactive); in [4] it was 0.14 (inactive); in [6] it was 0.0919 (inactive).
Consider `CN1C(=O)C2C=CC(C(O)C=Cc3ccc([N+](=O)[O-])cc3)N(Nc3ccccc3)C2C1=O` (stereo not given), for which the composite z-score is 1.51 in [1]; 1.62 in assay [5]; 0.0849 in [7]; 0.577 in assay [8]; 1.12 in assay [9]; -0.0372 in assay [10]. The z-score in [2] was -0.131 (inactive); in assay [3] it was -1.18 (inactive); in assay [4] it was -0.656 (inactive); in [6], -1.35 (inactive).
Turning to `C=CCNC(=O)[C@@H]1[C@H]2C(=O)O[C@H](c3ccccc3)[C@H](c3ccccc3)N2[C@H](c2ccc(OCCO)cc2)[C@@]12C(=O)N(C(=O)OCCOC)c1ccc(C#CCC(C(=O)OC)C(=O)OC)cc12`, the composite z-score in assay [1] came out at 1.54; in assay [5], 2.39; in [7], 0.0398; in [8], 1.18; in assay [9], 1.03; in assay [10] it was 0.23. The z-score in [2] was 1.05 (inactive); in assay [3], 0.552 (inactive); in assay [4], 5.79 (inactive); in assay [6] it was -0.0236 (inactive).
As to `CC(C)CNC(=O)[C@@]1(Cc2ccccc2I)c2ccccc2C(=O)N(Cc2ccccc2C(F)(F)F)[C@H]1c1ccc(CO)cc1`, the composite z-score in assay [1] was 1.15; in assay [5], 1.6; in assay [7] it was -0.101; in assay [8], -0.518; in assay [9] it was -0.771; in assay [10], -0.201. The z-score in assay [2] was -0.618 (inactive); in assay [3], -0.0802 (inactive); in [4], -0.403 (inactive); in [6] it was 0.164 (inactive).
For `CCCCCCCCCCC(O)C1C=CC2C(=O)NC(=O)C2N1Nc1ccc(Cl)cc1Cl` (stereo not given), the composite z-score is 0.355 in [1]; 1.8 in assay [5]; -0.0769 in assay [7]; -0.729 in assay [8]; 0.102 in assay [9]; -0.137 in assay [10]. The z-score is 1.52 (inactive) in assay [2], -0.451 (inactive) in [3], 0.309 (inactive) in assay [4] and -2.39 (inactive) in [6].
In the case of `COc1cc2c(cc1O)C(c1cccs1)N(Cc1cccc(OC(F)(F)F)c1)CC2` (stereo not given), the composite z-score in assay [1] was 1.46; in [5], 2.1; in assay [7] it was -0.0785; in assay [8] it was -0.648; in [9], 0.108; in assay [10], -0.139. Also, the z-score in [2] was -2.16 (inactive); in [3], -8.15 (active); in assay [4], -2.63 (inactive); in assay [6] it was -0.878 (inactive).
For the compound `COc1ccc(C(O)C2C=CC3C(=O)N(C)C(=O)C3N2NC(=O)OC(C)(C)C)c2ccccc12` (stereo not given), the composite z-score in [1] was 1.57; in [5], 3.12; in assay [7], 0.284; in assay [8] it was -0.149; in [9], 1.08; in [10], 0.0185. Moreover, the z-score was -0.842 (inactive) in assay [2], 1.64 (inactive) in assay [3], 0.577 (inactive) in [4] and -0.618 (inactive) in [6].
For the compound `COCCOC(=O)N1C(=O)[C@@]2(c3cc(C#CCCO)ccc31)[C@H](c1ccc(O)cc1)N1[C@H](c3ccccc3)[C@H](c3ccccc3)OC(=O)[C@H]1[C@@H]2C(=O)N1CCN(c2ncccn2)CC1`, the composite z-score in assay [1] is 1.53; in assay [5] it was 3.17; in [7], 0.837; in assay [8] it was 1.58; in assay [9], 1.01; in assay [10] it was -0.283. Besides, the z-score in [2] was 0.356 (inactive); in assay [3] it was 0.686 (inactive); in [4] it was 1.6 (inactive); in assay [6], 0.531 (inactive).
